A selection: hits, their analogues and other compounds. The true share with any hit is near 5.2%.
APOBEC3G inh = APOBEC3G DNA deaminase inhibitors, primary screen, biochemical, fluorescence, single-stranded DNA substrate, uHTS | inhibition, % at 20 µM | recombinant A3G, ssDNA deamination FAM/TAMRA fluorescence | AID 493012, 2011 | DNA dC->dU-editing enzyme APOBEC-3G (Homo sapiens), Q9HC16 | actives 0.28% (n = 330,000);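 active means inhibition of at least 40% at 20 µM, with no more than 30% in the related APOBEC3A deaminase screen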
Target sequence (Q9HC16 whole entry, looked up): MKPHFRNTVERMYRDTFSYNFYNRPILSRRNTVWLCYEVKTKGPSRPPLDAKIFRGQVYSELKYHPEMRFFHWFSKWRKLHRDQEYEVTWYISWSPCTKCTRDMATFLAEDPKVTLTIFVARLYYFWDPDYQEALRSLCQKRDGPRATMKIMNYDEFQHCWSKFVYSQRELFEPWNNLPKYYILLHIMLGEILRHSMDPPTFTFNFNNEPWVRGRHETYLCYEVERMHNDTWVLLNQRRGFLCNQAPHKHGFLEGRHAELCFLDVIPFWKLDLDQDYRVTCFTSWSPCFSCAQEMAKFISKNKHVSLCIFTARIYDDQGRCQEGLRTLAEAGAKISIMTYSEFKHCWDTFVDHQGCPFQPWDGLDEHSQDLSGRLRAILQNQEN
M18AAP inhibitor = PfM18AAP inhibitors, malaria aminopeptidase, primary screen, biochemical, QFRET, recombinant enzyme | H-Glu-NHMec fluorogenic cleavage | inhibition, % at 7.35 µM | actives 1.2% (n = 290,000) | AID 1822, 2009;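 active means inhibition above the campaign mean inhibition over all tested compounds plus 3 SD, cut at about 28% in these data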
CendR NRP1 mod = modulators of CendR peptide binding to NRP-1, primary screen, biochemical, fluorescence polarization, uHTS; Neuropilin-1 (Homo sapiens), O14786; FAM-RPARPAR peptide binding to NRP-1; inhibition, % at 25 µM; actives 0.85% (n = 360,000);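 active means inhibition or corrected inhibition above about 18%, plus a signal ratio from 0.5 to 1.5, limit read from the data, passing the limit was not always enough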
Yeast superoxide = reduction of superoxide in aged yeast, primary screen, HTS; S. cerevisiae aged cells, superoxide DHE fluorescence; stronger effect = lower value; AID 2690, 2010; superoxide response (% of plate mean), % at 10 µM; actives 0.18% (n = 330,000);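 active means superoxide response under a set limit, about three screen SD below normal, cut at about 65% in these data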;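 further: yeast aged for seven days with compound at 30 °C before DHE staining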
ALR inh = inhibitors of human ALR sulfhydryl oxidase, primary screen, biochemical, H2O2 detection, HRP-luminol luminescence, single point; inhibition, % (no concentration beside the values); actives 3.8% (n = 290,000); purified ALR, DTT oxidation; FAD-linked sulfhydryl oxidase ALR (Homo sapiens), P55789;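 active means mean replicate inhibition above about 79%, with every replicate also reaching it, limit read from the data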
Target sequence (P55789 whole entry, looked up): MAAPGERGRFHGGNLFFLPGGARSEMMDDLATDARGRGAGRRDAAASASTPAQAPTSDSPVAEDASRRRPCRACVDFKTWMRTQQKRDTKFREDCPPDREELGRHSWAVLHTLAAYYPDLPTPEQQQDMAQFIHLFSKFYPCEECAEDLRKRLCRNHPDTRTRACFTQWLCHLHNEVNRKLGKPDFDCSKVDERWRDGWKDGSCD
APOBEC3A inh = APOBEC3A ssDNA deaminase inhibitors, primary screen, selectivity assay for APOBEC3G inhibitor project, biochemical, FAM/TAMRA oligo cleavage fluorescence | inhibition, % at 20 µM | AID 493011, 2011 | recombinant A3A, FAM/TAMRA ssDNA deamination fluorescence | actives 0.41% (n = 330,000);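 active means at least 40% inhibition at 20 µM here, with at most 30% in a related deaminase screen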
A number is an active result; n = inactive; x = no result given.

SMILES | APOBEC3G inh | M18AAP inhibitor | CendR NRP1 mod | Yeast superoxide | ALR inh | APOBEC3A inh
Cc1cccc(NC2(C(F)(F)F)N=C(c3ccccc3)NC2=O)n1 (stereo not given) | n | n | n | n | n | n
CNC(=O)Nc1ccccc1C(=O)NCc1ccccc1 | n | n | 27 | n | x | n
Cc1c(N=Cc2cc(Br)cc(Br)c2O)cccc1C(=O)O | n | 34.4 | n | n | 97.7 | n
O=C(c1ccco1)N1CCN(c2ncnc3scc(-c4ccc(F)cc4)c23)CC1 | n | n | n | n | n | n
C/C(=N/NC(=O)c1cc(-c2ccc(Br)s2)[nH]n1)c1ccco1 | n | n | 36 | n | n | n
COc1ccc2nc(NCc3ccccc3)[nH]c2c1 | n | n | n | n | 95 | n
O=C(NCC(c1ccco1)N1CCc2ccccc21)c1ccccc1 (stereo not given) | n | x | n | n | 96 | n
CC(=O)Nc1ccc(N2C(=O)CC(c3ccccc3)CC2=O)cc1 | n | n | n | n | n | n
CCC1(c2ccc(OC)cc2)NC(=O)N(CC(=O)NC2CCCCC2C)C1=O (stereo not given) | n | x | 23 | n | n | n
Cc1ccc(S(=O)(=O)Nc2cc(-c3nn(C)c(=O)c4ccccc34)ccc2N2CCOCC2)cc1 | n | n | n | n | n | n
COc1ccc(C(C)(C)C)cc1NC(=O)CCc1c(C)noc1C | n | x | 28 | n | x | n
O=C(NCCC(F)(F)F)C1Cc2c(-c3ccccc3Oc3ccccc3)ccnc2O1 (stereo not given) | x | x | n | x | x | x
CCN(CC)C(=O)CSc1nc2ccccc2c(=O)n1-c1cccc(OC)c1 | n | n | n | n | x | n
CC(C)N1CC=C2C(C#N)=C(N)C(C#N)(C#N)C(c3ccccc3)C2C1 (stereo not given) | x | n | n | n | n | x
Cc1ccc(C)c(-n2c(-c3ccc4c(c3)OCO4)n[nH]c2=S)c1 | n | n | n | n | 83 | n
CS(=O)(=O)C1=NSC2=NC(=O)/C(=C\c3ccc(-c4ccccc4)o3)C(=N)N21 | x | n | x | n | 97.1 | x
COc1ccccc1NS(=O)(=O)c1ccc(NN=C2CCCC2)c([N+](=O)[O-])c1 | n | n | n | n | n | n
CCCCNC(=O)c1cc(-c2ccccc2)sc1N | x | x | n | x | x | x
C=C(C(=O)c1ccccc1)C(C)C(=C)C(=O)c1ccccc1 | x | n | n | n | 87 | x
O=C(Nc1ccc(C(F)(F)F)cc1)c1cc(S(=O)(=O)NCC2COc3ccccc3O2)ccc1F (stereo not given) | n | n | 82 | n | n | n
CCN(CCNCC(O)COc1ccccc1C(C)C)c1cccc(C)c1 (stereo not given) | n | n | n | n | 99 | n
O=C1COc2ccc(N3C(=O)C=CC3=O)cc2N1 | 48.7 | n | x | n | n | n
Cc1nc(SCC(=O)NCC2CCCO2)c2c(C)c(C)sc2n1 (stereo not given) | n | x | n | n | n | n
Cn1nc(C(F)(F)F)c2cc(C(=O)O)sc21 | n | n | n | n | n | n
COc1cc(N=Nc2ccccc2C(=O)O)ccc1O | n | n | n | n | 98.1 | n
SMILES | APOBEC3G inh | M18AAP inhibitor | CendR NRP1 mod | Yeast superoxide | ALR inh | APOBEC3A inh
CC(C)c1ccc(NC2CCCN(C(=O)c3ccc4nccnc4c3)C2)cc1 (stereo not given) | n | n | n | n | n | n
CCCC(NC(=O)Cc1c(C)c2cc3c(C)c(C)oc3c(C)c2oc1=O)C(=O)N[C@@H](Cc1ccccc1)C(=O)O (stereo not given in full) | x | n | n | n | n | x
Cc1nn(-c2ccc(Cl)cc2)c(=O)c2ccccc12 | n | n | n | n | n | n
COc1ccccc1C(=O)COC(=O)c1nc2nc(C)cc(C)n2n1 | n | x | n | n | x | n
C#CCNC(=O)C1=C[C@@H](c2ccc3c(c2)OCO3)C[C@@H](OCCCCO)O1 | n | x | n | n | n | n
C=CCn1c(-c2ccc(OC)cc2)csc1=Nc1c(C)n(C)n(-c2ccccc2)c1=O | n | n | n | n | n | n
COC(=O)N/N=C/c1sc(N2CCCCC2)nc1-c1cccs1 | n | n | n | n | 98.4 | n
CCOc1ccc(CCNC(=O)C2(c3ccccc3)CC2)cc1OCC | n | n | 20 | n | n | n
CCCC(=O)Nc1ccc(-c2csc(N/N=C\c3ccncc3)n2)cc1 | n | n | n | n | 98 | n
CC(C)N(Cc1nccn1C)C(=O)c1ccc2oc(CCCc3ccccc3)nc2c1 | n | n | n | n | n | n
C(=N\Nc1nc2ccccc2[nH]1)/c1c[nH]c2ccccc12 | n | n | n | n | 99 | n
CCCCCn1c(N2CCN(c3cccc(Cl)c3)CC2)nc2c1c(=O)[nH]c(=O)n2C | n | n | 28 | n | n | n
C[C@@]12CCC=C[C@H]1[C@H](c1ccc(/C=C/c3ccccc3)cc1F)N(Cc1ccccc1)C2=O | n | x | 20.8 | n | n | n
CC(C)(C)c1ccc(C(=O)Oc2ccccc2CCC(=O)O)cc1 | n | n | n | n | 90.8 | n
Cc1noc(NS(=O)(=O)c2ccc(NC(=O)c3ccc(N4C(=O)c5ccccc5C4=O)cc3)cc2)c1C | n | n | n | n | n | n
Cc1cccc(NC(=S)N(CCN2CCOCC2)Cc2ccccc2F)c1 | n | n | n | n | n | n
CCCn1c(NCc2cc(C)ccc2O)nc2ccccc21 | n | 30.4 | n | n | x | n
CCCn1nc(NC(=O)c2cccs2)c2cc3ccccc3nc21 | n | n | n | n | x | n
COc1ccc(-c2nnc(SCC(=O)c3ccc(O)cc3O)o2)cc1 | n | n | n | n | n | n
C=CCN1CC(O)=C(c2nc3ccccc3[nH]2)C1=N | n | n | n | n | 83 | n
Fc1ccc2c(c1)C1OCCCC1C(c1ccccc1)N2 (stereo not given) | n | n | n | n | 88 | n
O=c1c2cn[nH]c2nc(SCc2ccccc2F)n1-c1ccc(Br)cc1 | n | n | 26 | n | n | n
COC(=O)c1ccc(CN(c2ccc(OC)cc2)S(=O)(=O)c2ccccc2)cc1 | n | x | n | n | n | n
CNc1nc(Oc2ccc(C(=O)OC)cc2)nc(SC)n1 | n | n | n | n | x | n

Source: PubChem
